Laboratory results: PubChem BioAssay (NCATS)
Results filed as inconclusive are left out. Activity calls are given as the source filed them. The call rests on the fitted dose curve; in most records, active means well fitted cell-killing curve with a large enough effect; inconclusive means small, poorly fitted or top-dose-only effect, or effect the other way; inactive means no such curve, though single readings can be large or run the other way.

Experiment: Viability qHTS for spleen associated tyrosine kinase inhibitor (SYKi) naive MV4-11 cells (AID 1963823); further: nearly all actives have a fitted effect of over 40% in size
Details: MV4-11 AML viability, CellTiter-Glo luminescence, 72 h; series mostly up to 45 µM; viability (% of control): at the top concentration
In short: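 Cells: MV4-11, SYK inhibitor naive, 500 per well. Treatment: library compounds, 72 hr, 37 C, 5% CO2. Read-out: CellTiter-Glo luminescence after 10 min RT.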
Potency means the concentration at half of the fitted maximal effect.

Row | SMILES | viability (% of control) | Potency
1 | CC1=CC(=O)CC(C)(C)C1CCC(C)O[C@@H]1O[C@H](CO)[C@@H](O)[C@H](O)[C@H]1O (stereo partly drawn) | 83.6% (inactive) | 
2 | CC(C)CN(CC(=O)N(CCCN1CCCC1=O)CC(N)=O)C(=O)CNCCc1ccccc1F | 89.8% (inactive) | 
3 | Clc1ccccc1CNCC1CCC(CNCc2ccccc2Cl)CC1 (stereo not drawn) |  | 11.6 µM (active)
4 | C#CCN(Cc1cc2c(=O)n(C)c(CN3CCN(C)CC3)nc2cc1Cl)c1ccc(C(=O)NCc2cccnc2)cc1 | 2.34% (inactive) | 
5 | Cn1ccnc1CCOC(c1cc2nccc(C(=O)O)c2[nH]1)c1ccccc1Cl (stereo not drawn) | 93.7% (inactive) | 
6 | OC[C@H]1O[C@@H](O[C@@H]2OC=C[C@H]3[C@H](O)[C@@H]4O[C@]4(CO)[C@@H]23)[C@H](O)[C@@H](O)[C@@H]1O | 84.6% (inactive) | 
7 | C/C=C1/[C@H](O[C@@H]2O[C@H](CO)[C@@H](O)[C@H](O)[C@H]2O)OC=C(C(=O)OC)[C@H]1CC(=O)OCCc1ccc(O)c(O)c1 | 79.1% [at 17.3 µM] (inactive) | 
8 | CCn1c2ccccc2c2cc(Nc3ccnc(NCCCN4CCOCC4)n3)ccc21 |  | 2.31 µM (active)
9 | Cc1cc(-c2cc(O)ccc2Cl)cc2nnc(Nc3ccc(OCCN4CCCC4)cc3)nc12 |  | 1.84 µM (active)
10 | C/C1=C\[C@H]2OC(=O)[C@@H](C)[C@@H]2CC/C(C(=O)O)=C/CC1 | 60% (inactive) | 
11 | COC(=O)C1=CO[C@@H](O[C@@H]2O[C@H](CO)[C@@H](O)[C@H](O)[C@H]2O)[C@@H]2[C@@H](C)[C@@H](O)C[C@H]12 | 85.9% (inactive) | 
12 | O=C(NCCO)c1cccc(-c2cc(Nc3ccc(OC(F)(F)F)cc3)ncn2)c1 |  | 6.51 µM (active)
13 | COC(=O)C1=CO[C@@H](O[C@@H]2O[C@H](CO)[C@@H](O)[C@H](O)[C@H]2O)[C@@H]2[C@@H](C(=O)OC)[C@@H](O)C(O)[C@H]12 (stereo partly drawn) | 78.1% [at 17.3 µM] (inactive) | 
